{"source": "PubChem BioAssay AID731", "about": "(The Scripps Research Institute Molecular Screening Center, 2007)", "note": "About 520 (0.26%) of roughly 200,000 compounds were called active. The full list was thinned out, with actives kept by preference. Values without a mark were called inactive. No stated cut-off is given here; in the data, active means activation above about 23%; inactive means the rest.", "data": [{"biological_target": "Peroxisome proliferator-activated receptor gamma (Homo sapiens) (UniProt P37231)", "sequence (P37231 whole entry, looked up)": "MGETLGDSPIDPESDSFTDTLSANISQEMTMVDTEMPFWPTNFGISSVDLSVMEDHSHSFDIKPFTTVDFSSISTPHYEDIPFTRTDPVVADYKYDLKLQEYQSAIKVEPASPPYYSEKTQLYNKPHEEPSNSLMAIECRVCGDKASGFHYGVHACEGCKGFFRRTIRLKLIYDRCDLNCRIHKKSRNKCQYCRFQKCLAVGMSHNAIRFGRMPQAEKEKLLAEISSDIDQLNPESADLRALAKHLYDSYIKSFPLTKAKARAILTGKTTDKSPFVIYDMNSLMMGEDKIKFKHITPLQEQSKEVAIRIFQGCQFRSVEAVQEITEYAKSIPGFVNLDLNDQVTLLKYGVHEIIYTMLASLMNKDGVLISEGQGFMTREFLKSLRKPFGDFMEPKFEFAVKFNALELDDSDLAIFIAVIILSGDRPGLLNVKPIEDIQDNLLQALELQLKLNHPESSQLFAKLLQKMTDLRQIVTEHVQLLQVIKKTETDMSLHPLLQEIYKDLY", "experiment": "PPARgamma agonists recruiting SRC-3 coactivator, primary screen, biochemical (AID 731);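 further: 0% = DMSO and 100% = reference agonist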", "details": "biochemical PPARgamma/SRC-3 coactivator recruitment assay; at 8 µM; stronger effect = higher value", "values": [{"smiles": "COc1cccc(NC(=O)c2ccc(S(=O)(=O)N(C)C)cc2)c1", "activation": "-1.26%"}, {"smiles": "CC1c2nc3ccccc3n2C(CC(=O)NCCCN2CCOCC2)C(=O)N1Cc1ccccc1", "note": "(stereo not given)", "activation": "-3.13%"}, {"smiles": "Cc1ccccc1N/C(SCc1ccc(Cl)cc1)=C(/C#N)C(N)=O", "activation": "-0.24%"}, {"smiles": "O=C(NCc1cccs1)C1CCN(S(=O)(=O)c2ccc(Cl)cc2)CC1", "activation": "0.55%"}, {"smiles": "CCN(CC)c1ccc2oc(=O)c(C)nc2c1", "activation": "30.3% (active)"}, {"smiles": "C=CCNC(=O)CSc1nc2sc(C)c(C)c2c(=O)[nH]1", "activation": "-3.68%"}, {"smiles": "Cc1ccc(C2C3=C(Nc4[nH]n(-c5ccccc5)c(=O)c42)c2ccccc2C3=O)cc1", "note": "(stereo not given)", "activation": "1.23%"}, {"smiles": "Cn1c(-c2sccc2OCc2cccc(C(F)(F)F)c2)n[nH]c1=S", "activation": "4.56%"}, {"smiles": "COCCn1c(Cc2cccn2C)nnc1SCC(=O)Nc1nccs1", "activation": "4.15%"}, {"smiles": "O=C(Nc1cccc(C(F)(F)F)c1)c1cnccn1", "activation": "12.3%"}, {"smiles": "COc1cccc(NC(=O)Cn2c3ccccc3c3nc4n(c(=O)c32)CCS4)c1", "activation": "3.77%"}, {"smiles": "COC(C(=O)Nc1ccc(C(C)=O)cc1)c1ccccc1", "note": "(stereo not given)", "activation": "-2.12%"}, {"smiles": "O=C(Cc1ccccc1)NNS(=O)(=O)c1ccc([N+](=O)[O-])cc1", "activation": "1.7%"}, {"smiles": "CC(C)/C=N/NC(=O)c1cc(Br)ccc1O", "activation": "4.98%"}, {"smiles": "C/C(=N/NC(=O)C1COc2ccccc2O1)c1ccco1", "note": "(stereo not given)", "activation": "-2.9%"}, {"smiles": "NNC(=O)C1CC(O)CN1S(=O)(=O)c1ccc(Cl)cc1", "note": "(stereo not given)", "activation": "8.66%"}, {"smiles": "O=C(O)Cc1sc(-c2ccccc2)nc1-c1cccs1", "activation": "25.3% (active)"}, {"smiles": "Cc1cccc(N2C(=O)CC(SC(N)=Nc3ccccc3)C2=O)c1", "note": "(stereo not given)", "activation": "-7.93%"}, {"smiles": "O=C(CSCc1ccc(Cl)cc1)N1CCCCC1", "activation": "7.11%"}, {"smiles": "CC(=O)Cc1nsc(NC(=O)c2ccc(Cl)cc2Cl)n1", "activation": "-0.15%"}, {"smiles": "O=C(Nc1ccc2c(c1)CCC2)c1ccc(Br)s1", "activation": "0.47%"}, {"smiles": "CCc1ccc(NC(=O)C(=O)N/N=C(\\C)CC(=O)NCCOC)cc1", "activation": "0.12%"}, {"smiles": "O=S(=O)(c1ccc(F)cc1)N1CCN(C(=S)NC2CCCC2)CC1", "activation": "1.45%"}, {"smiles": "O=C(NCc1ccco1)C(=O)c1cn(CC(=O)N2CCCCCC2)c2ccccc12", "activation": "4.6%"}, {"smiles": "CN(C)c1ccc(N/C=C/C(=O)C(F)(F)F)cc1", "activation": "23.6% (active)"}, {"smiles": "COc1cc(CNCCN(C)C)ccc1OCc1c(F)cccc1Cl", "activation": "2.34%"}, {"smiles": "COC(=O)c1ccccc1SC1CC(=O)N(c2cccc(C)c2)C1=O", "note": "(stereo not given)", "activation": "33% (active)"}, {"smiles": "CC(C)Cn1c(N2CCN(C(=O)/C=C/c3ccccc3)CC2)nc2ccccc21", "activation": "9.26%"}, {"smiles": "COc1ccc(/C(O)=C2\\C(=O)C(=O)N(Cc3ccco3)C2c2ccc(OC)cc2OC)cc1", "note": "(stereo not given)", "activation": "8.22%"}, {"smiles": "N/C(=N\\OC(=O)c1ccc([N+](=O)[O-])cc1)c1ccccn1", "activation": "-2.22%"}, {"smiles": "CCC1(CC)NC(=O)N(CC(=O)OCC(=O)Nc2ccc(C(F)(F)F)cc2)C1=O", "activation": "-5.07%"}, {"smiles": "CC(C)[C@H](NC(=O)c1ccc(F)cc1)C(=O)OCC(=O)NC(=O)c1cccn1C", "activation": "1.86%"}, {"smiles": "O=C(CSc1c2c(nc3ccc(Cl)cc13)CCCC2)NCc1ccco1", "activation": "31.6% (active)"}, {"smiles": "Cc1ccc(NC(=O)OCc2cncs2)cc1", "activation": "3.15%"}, {"smiles": "CCOC(=O)N1CCC(NC(=O)COc2cc(=O)n(C)c3ccccc23)CC1", "activation": "-2.51%"}, {"smiles": "COc1ccc(OC)c(CNC(=O)c2cc(=O)[nH]c3ccc(S(=O)(=O)N4CCCC4)cc23)c1", "activation": "1.02%"}, {"smiles": "O=C(CSc1nc2cccnc2n1Cc1ccccc1)N1CCc2ccccc21", "activation": "-2.44%"}, {"smiles": "COc1ccc(C(CC(=O)Nc2ccc(C)cc2)NC(=O)C(F)(F)F)cc1", "note": "(stereo not given)", "activation": "1.26%"}, {"smiles": "Cn1cc(-c2ccccc2)cc(C#N)c1=O", "activation": "1.51%"}, {"smiles": "Cc1cccc(OCc2ccc(C(=O)Nc3ccc(F)cc3)cc2)c1", "activation": "-4.26%"}, {"smiles": "O=C(CSc1nc2c(cnn2-c2ccc(F)cc2)c(=O)[nH]1)N1CCCCCC1", "activation": "-0.08%"}, {"smiles": "CC(=O)N/N=C(\\C)c1ccc(Br)cc1Br", "activation": "-1.47%"}, {"smiles": "Cc1c(Cc2ccccc2)c(=O)oc2cc(OCC(N)=O)ccc12", "activation": "1.07%"}, {"smiles": "O=C(Oc1ccccc1)Oc1ccc2c(c1)oc(=O)c1ccccc12", "activation": "57.2% (active)"}, {"smiles": "Cc1cc(=O)oc(C)c1C(=O)NCCN(C)Cc1ccccc1", "activation": "1.75%"}, {"smiles": "CCOc1ccc(NC(=O)CSc2nc3ccccc3c(=O)n2Cc2cccs2)cc1", "activation": "-1%"}, {"smiles": "COc1ccccc1CCNC(=O)CSc1nnc2ccc(-c3cccnc3)nn12", "activation": "2.38%"}, {"smiles": "CCCC(c1nnnn1C(C)(C)C)N1CCN(Cc2ccccc2)CC1", "note": "(stereo not given)", "activation": "0.32%"}, {"smiles": "CCOC(=O)c1sc(-c2cccc([N+](=O)[O-])c2)cc1N", "activation": "10%"}, {"smiles": "c1ccc(Cc2cc[n+](Cc3ccccc3)cc2)cc1", "activation": "1.56%"}, {"smiles": "NS(=O)(=O)c1cc(C(=O)NCCOc2ccccc2)c(Cl)cc1Cl", "activation": "-1.64%"}, {"smiles": "Cc1ccc(Cl)cc1NC(=O)C1CCN(S(C)(=O)=O)CC1", "activation": "-1.48%"}, {"smiles": "CCOC(=O)CNC(=O)CSc1ccc2nnc(-c3cccnc3)n2n1", "activation": "-2.1%"}, {"smiles": "COC(=O)c1cc(C(=O)OC)cc(N2C(=O)CC(N3CCN(c4ccccc4)CC3)C2=O)c1", "note": "(stereo not given)", "activation": "-12.5%"}, {"smiles": "Cn1c(=O)cc(SCC(=O)N2CCCC2)c2cc(Cl)ccc21", "activation": "39.3% (active)"}, {"smiles": "Cc1ccc2cc(C#N)c(NCCNC(=S)NCCCN3CCOCC3)nc2c1", "activation": "1.37%"}, {"smiles": "CCc1nnc(NS(=O)(=O)c2ccc(NC(=S)NC(=O)/C=C/c3cccs3)cc2)s1", "activation": "22.6% (active)"}, {"smiles": "COCCNC(=O)CCCn1c(=O)c2ccccc2n(Cc2cccc([N+](=O)[O-])c2)c1=O", "activation": "2.44%"}, {"smiles": "O=C(N/C(=C\\c1ccc(F)cc1)C(=O)N1CCCCCC1)c1ccccc1", "activation": "2.6%"}, {"smiles": "CCc1nnc(NC(=O)Cc2cccs2)s1", "activation": "0.13%"}, {"smiles": "CC(C)NC(=O)CSc1ccccc1C(=O)NCc1ccc2c(c1)OCO2", "activation": "-3.43%"}, {"smiles": "O=S(=O)(NC1CCCCC1)c1ccc(F)c2ccccc12", "activation": "7.29%"}, {"smiles": "O=C(/C=C/c1cn(-c2ccccc2)nc1-c1ccc2c(c1)OCCO2)NCCCN1CCOCC1", "activation": "5.25%"}, {"smiles": "CN(Cc1cccc2ncccc12)C(=O)CC1C(=O)NCCN1Cc1ccc(F)cc1", "note": "(stereo not given)", "activation": "-0.7%"}, {"smiles": "Cc1ccccc1-c1n[nH]c(=S)n1C", "activation": "2.22%"}]}]}
